# Laboratory results: PubChem BioAssay (EPA / NIEHS)
# Several values for one entry are separate records, joined by “and”; a condition that tells them apart may be missing. Equal entries are not always repeated. Records with an inconclusive call do not appear. Activity calls are given as the source filed them. The calls were made as follows, unless noted: active = hit-call score of the fitted dose curve at least 0.9, where 1 is the maximum; inactive = score below 0.9.
# Assays:
# [1] = CCTE_Shafer_MEA_acute_network_burst_percentage: CCTE's Neural Acute Assay for Percentage of Network Bursts, Shafer Lab (AID 2284022);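 also: curves fitted for loss so actives lower network burst percentage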;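 as to outcome: rat primary cortical neuron networks on multiwell MEA recorded 40 min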
# Summary of the method: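 On DIV 13 or 15, at least three wells of rat cortical neurons per compound are dosed at 0.03-40 uM. Spontaneous firing is detected at 8x rms noise for 40 min before and after dosing at 37 C. The percent change in network-burst spike share is reported.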
# [2] = CCTE_Shafer_MEA_acute_cross_correlation_area: CCTE's Neural Acute Assay for Area of Cross Correlation, Shafer Lab (AID 2284024);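 also: rat primary cortical neuron networks on 48-well MEA at DIV 13 or 15 with 40 min exposure; area under pooled inter-electrode spike cross-correlation near zero lag as percent change from own baseline; curves fitted for loss of cross-correlation area so actives lower synchrony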
# Summary of the method: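 Extracellular recordings from cultured rat cortical neurons measure network synchrony as cross-correlation area; each well's post-compound value (0.03-40 uM, 40 min) is compared with its own 40 min baseline to give percent change.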
# [3] = CCTE_Shafer_MEA_acute_synchrony_index: CCTE's Neural Acute Assay for Synchrony, Shafer Lab (AID 2284027);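 also: network synchrony index of spontaneous spiking in primary rat cortical neurons on MEAs; fitted for loss of signal so actives lower synchrony relative to DMSO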
# Summary of the method: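 Plates equilibrated 20 min at 37 C, baseline recorded 40 min, compound (0.03-40 uM) added, then 40 min more recorded. Cells: primary rat cortical neurons, DIV 13 or 15. Per-well synchrony index change analysed in negative direction against DMSO.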
# [4] = CCTE_Shafer_MEA_dev_firing_rate_mean: CCTE's Neural Network Formation Assay for Mean Firing Rate, Shafer Lab (AID 2284031);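 as to AC50: curve fitted for loss of firing so AC50 reflects decreased mean firing rate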
# Summary of the method: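 Steps: seed rat cortical cells (1.5 x 10^5/well) with laminin on PEI-coated MEA; dose day 0; record DIV 5/7/9/12, full media and compound exchange after DIV 5 and 9 recordings; compute well-mean firing rate AUC.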
# [5] = CCTE_Shafer_MEA_dev_per_burst_spike_percent: CCTE's Neural Network Formation Assay for Percent of Spikes in a Burst, Shafer Lab (AID 2284032);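 as to AC50: fitted as a decrease in burst spike percentage below DMSO baseline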
# Summary of the method: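 Value is trapezoidal AUC over recordings on days 5, 7, 9 and 12 of the well-mean fraction of spikes falling in single-electrode bursts; rat cortical cultures exposed continuously from plating, treatment renewed DIV 5 and 9, fitted downward against DMSO.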
# [6] = target: Estrogen receptor (Homo sapiens) (UniProt P03372); assay: CCTE_Deisenroth_AIME_384WELL_LUC_Active: CCTE's 384-well Estrogen Receptor Transactivation Assay with AIME metabolic competence (ERTA luciferase; metabolism positive), Deisenroth Lab (AID 2284030; active = hit-call score of the fitted dose curve at least 0.9, where 1 is the maximum)
# Sequence of Estrogen receptor (Homo sapiens) (P03372 whole entry, looked up): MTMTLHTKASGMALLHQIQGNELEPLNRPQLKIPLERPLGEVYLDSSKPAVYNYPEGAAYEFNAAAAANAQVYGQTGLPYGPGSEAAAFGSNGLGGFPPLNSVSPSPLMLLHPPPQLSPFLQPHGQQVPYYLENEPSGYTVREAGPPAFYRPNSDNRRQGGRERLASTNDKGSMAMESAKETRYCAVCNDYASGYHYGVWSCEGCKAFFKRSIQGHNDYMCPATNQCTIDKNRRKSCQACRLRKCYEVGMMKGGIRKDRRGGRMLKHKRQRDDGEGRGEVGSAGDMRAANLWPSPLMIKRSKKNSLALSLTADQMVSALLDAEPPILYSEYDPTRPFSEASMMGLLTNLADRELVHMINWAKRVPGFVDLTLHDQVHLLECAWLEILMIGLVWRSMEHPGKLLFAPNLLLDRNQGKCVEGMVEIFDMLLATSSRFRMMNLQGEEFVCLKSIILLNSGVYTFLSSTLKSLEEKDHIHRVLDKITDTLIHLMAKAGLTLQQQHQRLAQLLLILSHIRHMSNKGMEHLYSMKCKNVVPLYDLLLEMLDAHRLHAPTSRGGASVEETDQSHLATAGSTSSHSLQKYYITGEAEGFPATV
# Summary of the method: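 Estrogenic luciferase signal in VM7Luc4E2 cells is measured at 24 hour, after chemicals have been preconditioned 2 hours with PB/BNF-induced rat hepatic S9 in alginate. Gain of signal is fitted relative to 17beta-estradiol, across 0.002 - 200 uM.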
smiles,measurement,setting,value
N#Cc1c[nH]cc1-c1cccc2c1OC(F)(F)O2,outcome,[1],inactive
same,outcome,[2],inactive
same,outcome,[3],inactive
COC(=O)N(C(=O)N1CO[C@@]2(C(=O)OC)Cc3cc(Cl)ccc3C2=N1)c1ccc(OC(F)(F)F)cc1,outcome,[1],inactive
same,outcome,[2],inactive
same,AC50,[3],26.6 µM (active)
same,outcome,[4],inactive
same,AC50,[5],23.1 µM (active)
CC(C)N1C(=O)N(c2ccccc2)CSC1=NC(C)(C)C,AC50,[1],26.5 µM (active)
same,outcome,[2],inactive
same,AC50,[3],23.2 µM (active)
same,outcome,[6],inactive
Cn1c(-c2ccccc2)cc(-c2ccccc2)[n+]1C,AC50,[1],28 µM (active)
same,outcome,[2],inactive
same,AC50,[3],36.8 µM (active)
C=C(C)CN(CC)c1c([N+](=O)[O-])cc(C(F)(F)F)cc1[N+](=O)[O-],outcome,[1],inactive
same,outcome,[2],inactive
same,outcome,[3],inactive
same,outcome,[6],inactive
same,AC50,[4],12.8 µM (active)
same,AC50,[5],18.6 µM (active)
CCOc1nc(F)cc2nc(S(=O)(=O)Nc3c(Cl)cccc3Cl)nn12,outcome,[1],inactive
same,outcome,[2],inactive
same,outcome,[3],inactive
CO/N=C(/C1=NOCCO1)c1ccccc1Oc1ncnc(Oc2ccccc2Cl)c1F,outcome,[1],inactive
same,outcome,[2],inactive
same,AC50,[3],20 µM (active)
same,AC50,[4],589 nM (active) and 960 nM (active)
same,AC50,[5],1.75 µM (active) and 1.24 µM (active)
Nc1c(Cl)c(F)nc(OCC(=O)O)c1Cl,outcome,[1],inactive
same,outcome,[2],inactive
same,outcome,[3],inactive
Cc1ccc(N=CN(C)C=Nc2ccc(C)cc2C)c(C)c1,AC50,[1],20 µM (active)
same,outcome,[2],inactive
same,outcome,[3],inactive
same,outcome,[6],inactive
COCC(=O)N(c1c(C)cccc1C)C(C)C(=O)OC (configuration not stated),outcome,[1],inactive
same,outcome,[2],inactive
same,outcome,[3],inactive
CCCC(=NOCC)C1=C(O)CC(CC(C)SCC)CC1=O (configuration not stated),outcome,[1],inactive
same,outcome,[2],inactive
same,AC50,[3],28.2 µM (active)
same,outcome,[6],inactive
CC1(C)CON(Cc2ccccc2Cl)C1=O,outcome,[6],inactive
Cc1cc(C)nc(Nc2ccccc2)n1,AC50,[6],93.3 µM (active)
Nc1c(Cl)c(Cl)nc(C(=O)O)c1Cl,AC50,[6],41.7 µM (active)
CCCN(CC)CC1COC2(CCC(C(C)(C)C)CC2)O1 (configuration not stated),outcome,[1],inactive
same,outcome,[2],inactive
same,outcome,[3],inactive
same,AC50,[4],0.066 µM (active)
same,AC50,[5],0.335 µM (active)
Clc1cccc(C(Cl)(Cl)Cl)n1,outcome,[6],inactive
CS(=O)(=O)c1ccc(C(=O)C2C(=O)CCCC2=O)c([N+](=O)[O-])c1,outcome,[4],inactive
same,outcome,[5],inactive
COCc1cnc(C2=NC(C)(C(C)C)C(=O)N2)c(C(=O)O)c1 (configuration not stated),outcome,[6],inactive
COP(=S)(OC)Oc1ccc([N+](=O)[O-])c(C)c1,outcome,[6],inactive
same,outcome,[4],inactive
same,outcome,[5],inactive
O=c1n(Cl)c(=O)n(Cl)c(=O)n1Cl,outcome,[6],inactive
Nc1cnn(-c2ccccc2)c(=O)c1Cl,outcome,[6],inactive
CCSC(=O)N1CCCCCC1,outcome,[6],inactive
same,outcome,[4],inactive
same,outcome,[5],inactive
CS(=O)(=O)c1cc(C(F)(F)F)ccc1C(=O)c1cnoc1C1CC1,outcome,[6],inactive
same,outcome,[4],inactive
same,outcome,[5],inactive
N#CN=C1SCCN1Cc1ccc(Cl)nc1,AC50,[1],4.76 µM (active)
same,outcome,[2],inactive
same,outcome,[3],inactive
same,outcome,[4],inactive
same,outcome,[5],inactive
O=C1C2CC=CCC2C(=O)N1SC(Cl)(Cl)Cl (configuration not stated),outcome,[4],inactive
same,AC50,[5],16.7 µM (active) and 15.7 µM (active)
CCNC(=O)NC(=O)C(C#N)=NOC,outcome,[4],inactive
same,outcome,[5],inactive
COc1cc(OC)nc(NC(=O)NS(=O)(=O)c2ncccc2OCC(F)(F)F)n1,outcome,[6],inactive
COC(=O)NC(=S)Nc1ccccc1NC(=S)NC(=O)OC,outcome,[6],inactive
N#Cc1c(Cl)cccc1Cl,outcome,[6],inactive
CCN(CC)c1nc(C)cc(OP(=S)(OC)OC)n1,outcome,[4],inactive
same,AC50,[5],30.9 µM (active)
COP(=O)(OC)O/C(C)=C/C(=O)N(C)C,outcome,[4],inactive
same,outcome,[5],inactive
CC(C)(C)C(=O)C(Oc1ccc(Cl)cc1)n1cncn1 (configuration not stated),outcome,[4],inactive
same,AC50,[5],41.3 µM (active)
CC(C)Nc1nc(Cl)nc(NC(C)C)n1,outcome,[6],inactive
CCOP(=S)(OCC)Oc1nc(Cl)n(C(C)C)n1,outcome,[6],inactive
CN=C=S,outcome,[6],inactive
CCOc1nc(C(Cl)(Cl)Cl)ns1,outcome,[6],inactive
CCC(C)n1c(=O)[nH]c(C)c(Br)c1=O (configuration not stated),outcome,[6],inactive
COCC(C)N(C(=O)CCl)c1c(C)csc1C (configuration not stated),outcome,[6],inactive
COC(=O)NS(=O)(=O)c1ccc(N)cc1,outcome,[6],inactive
CNC(=O)N(C)c1nnc(C(C)(C)C)s1,outcome,[6],inactive
